Compound activity as filed in PubChem.
Pf apPOL inh = Pf-apPOL DNA polymerase inhibition; Recombinant Pf-apPOL, molecular beacon fluorescence, 1.5 h; hit rate 0.25% among 210,000; AID 1794808; inhibition, % at 10 µM
mHTT-CaM PPI inh = inhibitors of human mutant huntingtin-calmodulin interaction | hit rate 3.6% among 190,000 | P42858 | inhibition, % at 15 µM | AID 1671202 | AlphaScreen His-mHTT/GST-CaM binding, luminescence;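 further: 0% = both proteins with DMSO and 100% = one protein alone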
Numbers without * were called inactive; nt = no result given. Most compounds without a hit are left out; they make up all but 3.6% or so of the library. No stated cut-off is given here; in the data, active means inhibition above about 50%; inactive means the rest.

SMILES	Pf apPOL inh	mHTT-CaM PPI inh
COc1ccc(NC(=O)CN2CCC3(CC2)N=C(c2ccc(C)cc2)C(=O)N3)c(OC)c1	-2	39
Cc1ccc(C)c(N=Cc2cc3c(cc2[N+](=O)[O-])OCO3)c1	nt	66*
Cc1ccc(-n2ncc3c(NCc4cccs4)ncnc32)c(C)c1	2	11
CC1(C)CC(=O)C2=C(C1)N=C1c3ccccc3C(=O)C1C2c1ccc(Br)cc1 (centres undefined)	-2	65*
COc1ccc(NC(=O)C2CC(=O)OC23CCCCC3)c([N+](=O)[O-])c1 (centres undefined)	-9	3
CCC[C@H]1[C@@H](OC(=O)NCc2cccc(C(F)(F)F)c2)CC[C@@]23CCCN2C(=O)CCC[C@@H]13	-2	2
Cn1cc(CN2CCC(C(=O)NCCCN3CCCC3)CC2)c2cc(Cl)ccc21	-1	55*
COc1ccc(NC(=O)C2CC2)cc1OC	2	0
O=C(/C=C/c1ccc(-c2ccc(F)cc2)o1)c1cccs1	-1	91*
Cc1ccc(C(=O)N2CCC(CCNC(=O)Cc3ccc(F)cc3)CC2)cc1	-2	11
Cn1nc(C(=O)N2CCc3c(nc4cc(-c5ccccc5)[nH]n4c3=O)C2)c2ccccc21	3	61*
CC(=O)Nc1nonc1N1C(=N)S/C(=C\c2ccc(-c3ccc(F)cc3)o2)C1=O	-3	62*
CC1(C)C2CCC1(C)C(OCC(O)CN1CCN(c3cccc(Cl)c3)CC1)C2 (centres undefined)	-6	99*
S=C(NCc1csc2ccccc12)Nc1ccc2c(c1)OCO2	-5	nt
O=C1CC(N2CCN(Cc3ccc4c(c3)OCO4)CC2)C(=O)N1c1ccc(Br)cc1 (centres undefined)	0	2
COc1ccc(NC(=O)C(C)N(c2ccccc2)S(C)(=O)=O)cc1OC (centres undefined)	-11	0
O=C(Nc1c2c(nn1-c1ccc(F)cc1)CS(=O)(=O)C2)c1cccc([N+](=O)[O-])c1	-2	-4
COc1cc(C=C(C#N)C(=O)c2ccsc2)cc(OC)c1OC	-8	nt
CC1(C)CC(=O)C2=C(C1)OC(N)=C(C#N)C2c1cc(Br)ccc1F (centres undefined)	-1	6
O=[N+]([O-])c1ccc(O)c(C2=NNC(c3ccc(Cl)cc3)C2)c1 (centres undefined)	-1	55*
CCCCCCOc1ccccc1/C=c1\sc2ncnn2c1=O	1	7
COc1cc(C2C(C(=O)Nc3ccccc3)=C(C)Nc3ncnn32)ccc1OCc1ccccc1 (centres undefined)	6	30
COc1ccc(S(=O)(=O)Oc2ccc3c(C)c(-c4ccc(OC)c(OC)c4)c(=O)oc3c2)cc1	-2	-19
Cc1ccc(F)cc1NC(=O)CSc1cccc2cccnc12	0	3
CC(=O)N1CCc2sc(C(=O)N3CCN(c4cc(C)ccc4C)CC3)cc2C1	1	65*
SMILES	Pf apPOL inh	mHTT-CaM PPI inh
O=C1Nc2ccccc2SC1c1ccccc1 (centres undefined)	-3	nt
O=C(NCc1cccs1)c1cn(-c2cccc(F)c2)nn1	1	-8
CCc1ccc(O)c(N=Cc2cc(C)ccc2O)c1	0	27
CC12C=CC3(CN(Cc4ccccc4)C(=O)C3C1C(=O)NCCc1ccccc1Cl)O2 (centres undefined)	-6	0
COc1ccc(NC2C3CC4CC(C3)CC2C4)cc1OC (centres undefined)	-3	62*
O=C(/C=C/c1ccccc1)NC(NC1CCCCC1)C(Cl)(Cl)Cl (centres undefined)	112*	-4
FC(F)Oc1ccc(-c2cc3ccccn3c2)cc1	0	44
COc1cccc(C2CN(C(=O)Nc3ccc(C)cc3)CC2C(=O)NC(C)C)c1 (centres undefined)	-4	1
CCc1ccc(C2CC(c3ccccc3OC)n3ncnc3N2)cc1 (centres undefined)	3	1
Cc1cc(Cc2cc(C(C)(C)C)c(O)c(C(C)(C)C)c2)c(O)c(C(C)(C)C)c1	nt	9
Cc1ccc(NC(=O)CN2CCC3(CC2)N=C(c2ccccc2)C(=O)N3)cc1F	-3	55*
COC(CNC(=O)c1cnn2c(C)c(Cc3cccc(Cl)c3)c(C)nc12)OC	-9	61*
N#Cc1c(N)nc2c(c1-c1ccc([N+](=O)[O-])cc1)CCC2	-4	24
COc1ccc(N2COc3ccc(Cl)cc3C2)cc1	2	73*
O=c1[nH][nH]c(=O)c2c(N=Cc3cccc(O)c3)cccc12	-1	-7
O=C1CN(C(=O)c2ccccc2Br)C(c2ccc(F)cc2)c2cc(Cl)ccc2N1 (centres undefined)	-7	-3
N#Cc1c(N)nc(SCC(=O)c2ccc(Br)cc2)c(C#N)c1-c1ccccc1	-12	-8
Cc1ccc(-c2csc(=Nc3ccccc3)n2CCCO)cc1	-3	53*
COc1ccccc1-n1cc2c(c1-c1ccccc1)c(=O)n(C)c(=O)n2C	-8	26
COc1ccc(Br)cc1/C=C1\C(=O)Nc2ccc(Br)cc21	-37	5
